# According to PubChem BioAssay (EPA / NIEHS):
# Results filed as inconclusive are left out. Active and inactive are the calls of the source. The calls were made as follows, unless noted: active = hit-call score of the fitted dose curve at least 0.9, where 1 is the maximum; inactive = score below 0.9.
# Experiments:
# [1] = target: Aryl hydrocarbon receptor (Homo sapiens) (UniProt P35869); experiment: ATG_Ahr_CIS: Attagene CIS-FACTORIAL HepG2 Assay for human Aryl Hydrocarbon Receptor (Ahr) (AID 2282930); conditions: HepG2 AhR cis-factorial reporter transcription; actives raise or lower the signal
# Aryl hydrocarbon receptor (Homo sapiens), sequence (P35869 whole entry, looked up): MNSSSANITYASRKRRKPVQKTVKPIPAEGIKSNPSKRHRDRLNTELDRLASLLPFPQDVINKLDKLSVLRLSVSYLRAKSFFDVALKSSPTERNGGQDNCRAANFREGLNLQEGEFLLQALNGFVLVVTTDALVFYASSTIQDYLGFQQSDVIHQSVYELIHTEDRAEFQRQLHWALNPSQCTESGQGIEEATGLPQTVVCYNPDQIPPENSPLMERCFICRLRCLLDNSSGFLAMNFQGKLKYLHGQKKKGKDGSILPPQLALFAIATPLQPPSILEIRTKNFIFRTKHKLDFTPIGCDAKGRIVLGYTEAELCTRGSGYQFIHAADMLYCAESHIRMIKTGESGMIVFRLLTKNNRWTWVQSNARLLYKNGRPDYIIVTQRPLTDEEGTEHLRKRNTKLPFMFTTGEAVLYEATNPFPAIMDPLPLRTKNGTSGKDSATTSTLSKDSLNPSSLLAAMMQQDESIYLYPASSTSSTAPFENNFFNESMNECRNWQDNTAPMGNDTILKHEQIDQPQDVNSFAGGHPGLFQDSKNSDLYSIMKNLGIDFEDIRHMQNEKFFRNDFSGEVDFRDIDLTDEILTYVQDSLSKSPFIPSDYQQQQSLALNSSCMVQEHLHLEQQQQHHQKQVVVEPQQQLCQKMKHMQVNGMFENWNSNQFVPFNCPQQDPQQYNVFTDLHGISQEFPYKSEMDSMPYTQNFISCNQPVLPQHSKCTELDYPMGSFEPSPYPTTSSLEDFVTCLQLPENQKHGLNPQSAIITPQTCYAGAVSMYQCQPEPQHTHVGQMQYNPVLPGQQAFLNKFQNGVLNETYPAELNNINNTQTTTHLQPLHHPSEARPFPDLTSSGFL
# Outline: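 HepG2, transient MRTU (cis) transfection, 24 h exposure. RNA → cDNA → PCR → 6-FAM primer extension → HpaI 2 h 37 C → CE. Fit: bidirectional, DMSO baseline.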
# [2] = ATG_M_61_CIS: Attagene CIS-FACTORIAL HepG2 Assay for M61 Transcription Factor (Internal Marker) (AID 2282937); conditions: HepG2 Attagene CIS-FACTORIAL M61 internal marker reporter; actives raise or lower the signal
# Outline: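 Fluorescence from labelled cDNA fragments, separated by capillary electrophoresis, quantifies reporter induction. HepG2 cells bearing transiently transfected cis-promoter MRTUs were incubated with test chemical for 24 h; DMSO defined baseline for gain/loss fitting.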
# [3] = ATG_GRE_CIS: Attagene CIS-FACTORIAL HepG2 Assay for human Glucocorticoid Response Elements (GRE) (AID 2282947); conditions: HepG2 GRE cis-reporter, Attagene multiplex mRNA; actives raise or lower the signal
# Outline: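 Multiplexed cis-reporter mRNA induction, HepG2, 24 h post-dose. RT-PCR, FAM-labelled, HpaI-digested amplicons by CE. Bidirectional fit vs DMSO.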
# [4] = target: Hypoxia-inducible factor 1-alpha (Homo sapiens) (UniProt Q16665); experiment: ATG_HIF1a_CIS: Attagene CIS-FACTORIAL HepG2 Assay for human Hypoxia Inducible Factor 1 (HIF1A) (AID 2282951); conditions: HepG2 Attagene cis-factorial HIF1a reporter transcription; actives raise or lower the signal
# Hypoxia-inducible factor 1-alpha (Homo sapiens), sequence (Q16665 whole entry, looked up): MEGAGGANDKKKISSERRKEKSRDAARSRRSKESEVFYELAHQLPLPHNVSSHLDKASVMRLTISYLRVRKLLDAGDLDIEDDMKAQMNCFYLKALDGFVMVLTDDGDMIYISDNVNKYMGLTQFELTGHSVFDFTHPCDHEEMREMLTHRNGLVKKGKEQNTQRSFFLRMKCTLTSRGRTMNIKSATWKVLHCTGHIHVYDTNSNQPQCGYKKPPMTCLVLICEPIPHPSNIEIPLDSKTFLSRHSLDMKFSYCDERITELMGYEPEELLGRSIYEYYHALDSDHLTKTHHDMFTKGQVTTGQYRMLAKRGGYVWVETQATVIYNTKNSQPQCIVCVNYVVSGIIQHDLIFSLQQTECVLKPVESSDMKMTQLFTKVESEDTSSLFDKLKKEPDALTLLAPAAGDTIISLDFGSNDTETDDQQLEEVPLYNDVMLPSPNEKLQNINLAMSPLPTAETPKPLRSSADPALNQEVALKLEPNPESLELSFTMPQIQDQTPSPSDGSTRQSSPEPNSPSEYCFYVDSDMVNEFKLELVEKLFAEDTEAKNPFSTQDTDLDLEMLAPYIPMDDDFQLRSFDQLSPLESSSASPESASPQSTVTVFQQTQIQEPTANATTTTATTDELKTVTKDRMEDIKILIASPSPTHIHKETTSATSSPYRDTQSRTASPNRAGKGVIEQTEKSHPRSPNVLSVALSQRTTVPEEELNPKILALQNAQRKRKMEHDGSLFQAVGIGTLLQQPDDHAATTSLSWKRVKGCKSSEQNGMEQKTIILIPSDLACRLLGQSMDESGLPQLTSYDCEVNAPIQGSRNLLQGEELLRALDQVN
# Outline: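 In this multiplexed cell assay, HepG2 cells bearing transfected cis reporters are dosed for 24 h and reporter mRNA is read by RT-PCR plus capillary electrophoresis; signal increases and decreases are both scored against DMSO.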
# [5] = ATG_MRE_CIS: Attagene CIS-FACTORIAL HepG2 Assay for human Metal Responsive Element (MRE) (AID 2282954); conditions: HepG2 MRE cis-reporter transcription, Attagene multiplex; actives raise or lower the signal
# Outline: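 Multiplexed cis-reporter assay in human HepG2 liver cells, 24 h incubation with test chemical. Reporter transcripts measured by RT-PCR and capillary electrophoresis; values from bidirectional curve fitting versus DMSO.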
# [6] = ATG_TCF_b_cat_CIS: Attagene CIS-FACTORIAL HepG2 Assay for human T-Cell-Factor with beta-catenin (TCF/b-cat) (AID 2282965); conditions: HepG2 TCF/beta-catenin cis-reporter transcription, actives raise or lower the signal
# Outline: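 Measured: reporter mRNA in HepG2 transiently transfected with cis-promoter reporter units, 24 h after chemical addition. Fitting was bidirectional, DMSO as negative control.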
# [7] = ATG_TGFb_CIS: Attagene CIS-FACTORIAL HepG2 Assay for human Transforming Growth Factor (TGF) (AID 2282967); conditions: HepG2 Attagene CIS TGFb reporter, mRNA transcription; actives raise or lower the signal
# Outline: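 HepG2 cells transiently transfected with cis-promoter-driven multiple reporter units measure endogenous TF activity; reporter mRNA quantified at 24 h by RT-PCR, FAM labeling, HpaI digestion and capillary electrophoresis. Bidirectional fit vs DMSO.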
# [8] = ATG_VDRE_CIS: Attagene CIS-FACTORIAL HepG2 Assay for human Vitamin D Receptor Element (VDRE) (AID 2282968); conditions: HepG2 VDRE cis-reporter transcription, actives raise or lower the signal
# Outline: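 Measures endogenous factor activity through cis-element-driven reporter transcripts in transiently transfected HepG2. Cells are treated 24 h; reporter mRNA is quantified by RT-PCR and capillary electrophoresis; fitting is bidirectional.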
# [9] = target: X-box-binding protein 1 (Homo sapiens) (UniProt P17861); experiment: ATG_Xbp1_CIS: Attagene CIS-FACTORIAL HepG2 Assay for human X-box Binding Protein 1 (XBP1) (AID 2282972); conditions: HepG2 XBP1 cis-element reporter, Attagene multiplex; actives raise or lower the signal
# X-box-binding protein 1 (Homo sapiens), sequence (P17861 whole entry, looked up): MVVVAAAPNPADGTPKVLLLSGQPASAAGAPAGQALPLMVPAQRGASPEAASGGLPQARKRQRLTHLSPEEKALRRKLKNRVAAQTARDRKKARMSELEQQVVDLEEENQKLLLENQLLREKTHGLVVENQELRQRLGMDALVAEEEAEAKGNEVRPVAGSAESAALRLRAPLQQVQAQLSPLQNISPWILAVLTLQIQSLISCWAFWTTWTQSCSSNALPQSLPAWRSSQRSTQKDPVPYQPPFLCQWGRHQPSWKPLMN
# Outline: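 Multiplexed cis-reporter readout in transfected HepG2 liver cells. Exposure lasted 24 hours. Activity in either direction was fitted against DMSO as negative control and baseline.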
# [10] = target: Transcriptional activator Myb (Homo sapiens) (UniProt P10242); experiment: ATG_Myb_CIS: Attagene CIS-FACTORIAL HepG2 Assay for human Myeloblastosis (Myb) Proto-Oncogene Transcription Factor (AID 2282986); conditions: HepG2 Attagene CIS-FACTORIAL Myb reporter transcription; actives raise or lower the signal
# Transcriptional activator Myb (Homo sapiens), sequence (P10242 whole entry, looked up): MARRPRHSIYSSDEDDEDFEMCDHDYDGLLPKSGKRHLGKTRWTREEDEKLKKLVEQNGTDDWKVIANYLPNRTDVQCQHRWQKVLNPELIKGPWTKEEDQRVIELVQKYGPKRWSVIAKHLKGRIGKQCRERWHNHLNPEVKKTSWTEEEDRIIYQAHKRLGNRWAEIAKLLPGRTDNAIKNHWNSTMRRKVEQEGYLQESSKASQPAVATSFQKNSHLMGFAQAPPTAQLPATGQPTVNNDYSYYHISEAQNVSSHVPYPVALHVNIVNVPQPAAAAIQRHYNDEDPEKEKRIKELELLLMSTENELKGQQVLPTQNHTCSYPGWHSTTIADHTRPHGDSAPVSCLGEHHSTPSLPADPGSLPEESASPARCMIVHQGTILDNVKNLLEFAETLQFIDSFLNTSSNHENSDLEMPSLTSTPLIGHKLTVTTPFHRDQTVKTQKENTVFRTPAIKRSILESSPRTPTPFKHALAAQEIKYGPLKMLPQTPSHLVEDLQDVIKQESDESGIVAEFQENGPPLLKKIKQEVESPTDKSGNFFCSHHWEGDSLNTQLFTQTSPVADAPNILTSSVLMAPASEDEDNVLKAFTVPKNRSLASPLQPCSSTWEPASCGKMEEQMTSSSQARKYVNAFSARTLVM
# Outline: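 Fluorescence signals from capillary electrophoresis of RT-PCR-amplified reporter cDNA give the read-out. Cells: HepG2 transfected with multiple cis-regulated reporter units. Exposure lasts 24 hours; DMSO defines baseline for gain or loss of signal.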
# [11] = target: Nuclear respiratory factor 1 (Homo sapiens) (UniProt Q16656); experiment: ATG_NRF1_CIS: Attagene CIS-FACTORIAL HepG2 Assay for human Nuclear Respiratory Factor 1 (NRF1) Orphan Gene (AID 2282987); conditions: HepG2 NRF1 cis-element reporter, Attagene multiplex; actives raise or lower the signal
# Nuclear respiratory factor 1 (Homo sapiens), sequence (Q16656 whole entry, looked up): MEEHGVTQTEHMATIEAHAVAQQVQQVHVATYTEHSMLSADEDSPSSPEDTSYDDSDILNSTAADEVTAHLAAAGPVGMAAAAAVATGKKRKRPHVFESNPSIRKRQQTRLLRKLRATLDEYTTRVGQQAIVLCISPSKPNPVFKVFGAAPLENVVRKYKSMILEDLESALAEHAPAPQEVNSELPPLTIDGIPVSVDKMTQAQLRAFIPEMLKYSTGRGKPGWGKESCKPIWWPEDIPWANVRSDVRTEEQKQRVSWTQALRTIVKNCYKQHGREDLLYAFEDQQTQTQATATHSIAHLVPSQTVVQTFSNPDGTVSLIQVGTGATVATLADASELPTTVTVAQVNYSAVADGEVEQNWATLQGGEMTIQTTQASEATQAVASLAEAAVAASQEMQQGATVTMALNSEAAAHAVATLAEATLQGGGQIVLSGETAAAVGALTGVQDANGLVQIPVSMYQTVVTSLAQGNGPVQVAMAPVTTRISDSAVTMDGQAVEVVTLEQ
# Outline: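 Transcriptional reporter readout, one component of a 52-endpoint multiplexed HepG2 panel. Exposure 24 h; mRNA detected via RT-PCR and fluorescent capillary electrophoresis; fitting in both directions against DMSO.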
# [12] = ATG_NFI_CIS: Attagene CIS-FACTORIAL HepG2 Assay for human Nuclear Factor I (NFI) (AID 2282989); conditions: HepG2 cis-regulatory reporter, NFI response element transcription; actives raise or lower the signal
# Outline: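 Endogenous TF activity in HepG2 cells transiently transfected with cis-element-driven multiplexed reporter units, read 24 h after dosing. Reporter mRNA quantified by RT-PCR, 6-FAM labelling, HpaI digestion and capillary electrophoresis; bidirectional fit versus DMSO.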
# [13] = target: Myc proto-oncogene protein (Homo sapiens) (UniProt P01106); experiment: ATG_Myc_CIS: Attagene CIS-FACTORIAL HepG2 Assay for human Myelocytomatosis (Myc) Proto-Oncogene Transcription Factor (AID 2282990); conditions: HepG2, Attagene cis-reporter transcription factor activity; actives raise or lower the signal
# Myc proto-oncogene protein (Homo sapiens), sequence (P01106 whole entry, looked up): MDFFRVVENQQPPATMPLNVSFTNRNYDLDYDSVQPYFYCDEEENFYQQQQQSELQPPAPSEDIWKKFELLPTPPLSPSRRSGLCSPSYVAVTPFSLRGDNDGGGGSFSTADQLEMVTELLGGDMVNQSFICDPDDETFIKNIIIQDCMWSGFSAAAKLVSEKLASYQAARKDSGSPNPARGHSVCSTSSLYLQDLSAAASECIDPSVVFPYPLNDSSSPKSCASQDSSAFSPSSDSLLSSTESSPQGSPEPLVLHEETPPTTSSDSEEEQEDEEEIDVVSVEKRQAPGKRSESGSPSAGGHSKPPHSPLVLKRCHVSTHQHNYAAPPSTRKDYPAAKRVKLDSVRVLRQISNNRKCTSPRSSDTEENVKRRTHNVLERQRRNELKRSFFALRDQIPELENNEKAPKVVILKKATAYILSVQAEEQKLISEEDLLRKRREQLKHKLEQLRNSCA
# Outline: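 Cells of the HepG2 human liver line bear multiple cis-driven reporter transcription units. Reporter mRNA after 24 h exposure is reverse-transcribed, amplified, labelled and resolved by capillary electrophoresis, with gain- or loss-of-signal fitting relative to DMSO.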
# [14] = ATG_NF_kB_CIS: Attagene CIS-FACTORIAL HepG2 Assay for human Nuclear Factor Kappa B (NF-kB) (AID 2282991); conditions: HepG2 Attagene cis-factorial NF-kB reporter mRNA; actives raise or lower the signal
# Outline: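 HepG2, transient multi-reporter transfection, cis promoter elements (endogenous TFs). 24 h exposure. Total RNA → RT → PCR → 6-FAM label → HpaI → CE. Gain/loss vs DMSO.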
# [15] = ATG_Oct_MLP_CIS: Attagene CIS-FACTORIAL HepG2 Assay for human Octamer-Binding Transcription Factor (Oct) (AID 2282993); conditions: HepG2 Attagene cis-factorial Oct reporter, mRNA; actives raise or lower the signal
# Outline: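 HepG2 cells transiently transfected with cis-element-driven reporter transcription units (endogenous TF activity); 24 h compound exposure. Reporter mRNA quantified by RT-PCR, 6-FAM labelling, HpaI digestion and capillary electrophoresis; bidirectional fit versus DMSO baseline.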
# [16] = target: Cellular tumor antigen p53 (Homo sapiens) (UniProt P04637); experiment: ATG_p53_CIS: Attagene CIS-FACTORIAL HepG2 Assay for human p53 Transcription Factor (AID 2282994); conditions: HepG2 p53 cis-element reporter, Attagene mRNA; actives raise or lower the signal
# Cellular tumor antigen p53 (Homo sapiens), sequence (P04637 whole entry, looked up, the tested form may be a part): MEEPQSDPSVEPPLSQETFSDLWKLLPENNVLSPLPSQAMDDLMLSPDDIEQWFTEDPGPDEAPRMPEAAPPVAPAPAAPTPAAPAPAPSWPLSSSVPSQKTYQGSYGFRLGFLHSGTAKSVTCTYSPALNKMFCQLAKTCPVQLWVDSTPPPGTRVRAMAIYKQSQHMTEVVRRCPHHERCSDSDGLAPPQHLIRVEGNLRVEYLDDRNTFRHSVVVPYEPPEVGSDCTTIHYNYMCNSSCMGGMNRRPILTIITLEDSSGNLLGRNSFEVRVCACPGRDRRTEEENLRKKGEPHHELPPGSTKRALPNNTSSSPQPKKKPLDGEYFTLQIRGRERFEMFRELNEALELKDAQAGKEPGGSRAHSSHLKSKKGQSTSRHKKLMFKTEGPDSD
# Outline: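 Steps: transfect HepG2 with multiplexed cis reporter constructs; dose chemicals 24 h; extract RNA, reverse-transcribe, PCR-amplify reporter sequences; FAM-label, HpaI-digest, resolve fragments by CE. Activity fitted both directions relative to DMSO.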
# [17] = target: Peroxisome proliferator-activated receptor gamma (Homo sapiens) (UniProt P37231); experiment: ATG_PPARg_TRANS: Attagene TRANS-FACTORIAL HepG2 Assay for human Peroxisome Proliferator-activated Receptor-gamma (PPARg) (AID 2283007; active = hit-call score of the fitted dose curve at least 0.9, where 1 is the maximum)
# Peroxisome proliferator-activated receptor gamma (Homo sapiens), sequence (P37231 whole entry, looked up): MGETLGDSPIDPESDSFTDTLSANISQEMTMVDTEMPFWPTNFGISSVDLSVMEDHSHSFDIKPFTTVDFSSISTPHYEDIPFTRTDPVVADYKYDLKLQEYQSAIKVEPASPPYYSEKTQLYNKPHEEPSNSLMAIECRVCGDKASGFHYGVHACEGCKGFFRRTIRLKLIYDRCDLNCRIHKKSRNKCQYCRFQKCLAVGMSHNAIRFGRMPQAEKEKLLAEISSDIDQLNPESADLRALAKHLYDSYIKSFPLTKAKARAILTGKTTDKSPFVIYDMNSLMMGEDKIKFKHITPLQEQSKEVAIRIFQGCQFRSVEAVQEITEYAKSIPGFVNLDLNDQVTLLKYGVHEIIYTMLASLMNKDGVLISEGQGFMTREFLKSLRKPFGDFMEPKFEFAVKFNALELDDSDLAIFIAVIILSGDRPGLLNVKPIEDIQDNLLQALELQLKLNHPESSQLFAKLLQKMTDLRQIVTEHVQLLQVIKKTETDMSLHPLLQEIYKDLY
# Outline: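 Multiplexed reporter transcription units in HepG2, 24 h dosing, reporter transcripts quantified by fluorescent RT-PCR and capillary electrophoresis. Increase over DMSO scored.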
# [18] = ATG_XTT_Cytotoxicity: Cytotoxicity Assessment in the Attagene TRANS-FACTORIAL HepG2 Assay (AID 2283584; active = hit-call score of the fitted dose curve at least 0.9, where 1 is the maximum)
# Outline: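 XTT readout of cell number in transfected HepG2 cells, 24 h post-dosing; DMSO serves as negative control and baseline, with activity taken as loss of viability signal.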
# [19] = ATG_GLI_CIS: Attagene CIS-FACTORIAL HepG2 Assay for human Zinc Finger Protein GLI1 (AID 2282945); conditions: HepG2, Attagene cis-factorial reporter mRNA, GLI element; actives raise or lower the signal
# Outline: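 Bidirectional curve fits relative to DMSO, using reporter mRNA levels from RT-PCR plus capillary electrophoresis. Cells were HepG2 transiently carrying cis-regulated reporter constructs, harvested 24 h after dosing.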
# [20] = target: Paired box protein Pax-6 (Homo sapiens) (UniProt P26367); experiment: ATG_Pax6_CIS: Attagene CIS-FACTORIAL HepG2 Assay for human Paired Box 6 (PAX6) (AID 2282956); conditions: HepG2 CIS-FACTORIAL PAX6 reporter transcription, RNA readout; actives raise or lower the signal
# Paired box protein Pax-6 (Homo sapiens), sequence (P26367 whole entry, looked up): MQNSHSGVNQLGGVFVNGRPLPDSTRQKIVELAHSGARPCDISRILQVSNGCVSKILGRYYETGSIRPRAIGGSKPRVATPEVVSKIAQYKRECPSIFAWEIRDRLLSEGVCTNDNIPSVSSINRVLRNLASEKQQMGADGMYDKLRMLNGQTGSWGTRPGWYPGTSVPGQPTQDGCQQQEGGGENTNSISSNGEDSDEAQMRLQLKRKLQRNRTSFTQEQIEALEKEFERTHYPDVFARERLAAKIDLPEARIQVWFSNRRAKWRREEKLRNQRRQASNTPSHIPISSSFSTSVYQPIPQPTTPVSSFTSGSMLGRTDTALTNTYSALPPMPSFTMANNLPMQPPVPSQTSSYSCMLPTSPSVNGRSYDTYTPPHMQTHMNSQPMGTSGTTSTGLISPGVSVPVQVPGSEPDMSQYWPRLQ
# Outline: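 Fluorescent RT-PCR products separated by capillary electrophoresis report PAX6-linked promoter mRNA in HepG2 cells 24 h post-dose. Curves fitted bidirectionally, DMSO as negative control.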
smiles,measurement,setting,value
C=CC(=O)OCC(CC)CCCC (stereo unspecified),outcome,[1],inactive
same,outcome,[2],inactive
same,outcome,[3],inactive
same,outcome,[4],inactive
same,outcome,[5],inactive
same,outcome,[6],inactive
same,outcome,[7],inactive
same,outcome,[8],inactive
same,outcome,[9],inactive
same,outcome,[10],inactive
same,outcome,[11],inactive
same,outcome,[12],inactive
same,outcome,[13],inactive
same,outcome,[14],inactive
same,outcome,[15],inactive
same,outcome,[16],inactive
same,outcome,[17],inactive
same,outcome,[18],inactive
C[N+](C)=CCl,outcome,[2],inactive
same,outcome,[19],inactive
same,outcome,[3],inactive
same,outcome,[4],inactive
same,outcome,[5],inactive
same,outcome,[20],inactive
same,outcome,[6],inactive
same,outcome,[7],inactive
same,outcome,[8],inactive
same,outcome,[9],inactive
same,outcome,[10],inactive
same,outcome,[11],inactive
same,outcome,[12],inactive
same,outcome,[13],inactive
same,outcome,[14],inactive
same,outcome,[15],inactive
same,outcome,[17],inactive
CCCCCCCCCCCC#N,outcome,[1],inactive
same,outcome,[2],inactive
same,AC50,[19],163 µM (active)
same,outcome,[3],inactive
same,outcome,[4],inactive
same,AC50,[5],136 µM (active)
same,outcome,[20],inactive
same,outcome,[6],inactive
same,outcome,[7],inactive
same,outcome,[8],inactive
same,AC50,[9],173 µM (active)
same,outcome,[10],inactive
same,outcome,[11],inactive
same,AC50,[12],169 µM (active)
same,outcome,[13],inactive
same,AC50,[14],131 µM (active)
same,AC50,[15],141 µM (active)
same,outcome,[16],inactive
same,AC50,[17],80.6 µM (active)
same,outcome,[18],inactive
CCOP(=O)(OCC)Oc1ccc([N+](=O)[O-])cc1,outcome,[1],inactive
same,outcome,[2],inactive
same,outcome,[19],inactive
same,outcome,[4],inactive
same,outcome,[5],inactive
same,outcome,[20],inactive
same,outcome,[6],inactive
same,outcome,[7],inactive
same,outcome,[8],inactive
same,outcome,[9],inactive
same,outcome,[10],inactive
same,outcome,[11],inactive
same,outcome,[12],inactive
same,outcome,[13],inactive
same,outcome,[14],inactive
same,outcome,[15],inactive
same,outcome,[16],inactive
same,outcome,[17],inactive
same,outcome,[18],inactive
C[N+](C)(C)CC(=O)[O-],outcome,[1],inactive
same,outcome,[2],inactive
same,outcome,[5],inactive
same,outcome,[20],inactive
same,outcome,[6],inactive
same,outcome,[7],inactive
same,outcome,[9],inactive
same,outcome,[10],inactive
same,outcome,[11],inactive
same,outcome,[12],inactive
same,outcome,[15],inactive
same,outcome,[18],inactive
